Compounds with a hit are over-represented: about 3.9% of the library has one in this group of screens.
BH1578 lux ind: inducers of Vibrio cholerae quorum light production without autoinducers | V. cholerae BH1578 lux reporter, luminescence, 6 h | activation, % at 18.7 µM | 350,000 compounds, 0.16% hits; in the data active means activation mostly above about 9.7%, no sharp cut-off; inconclusive means no clear call, values can overlap the other calls; inactive means mostly below about 3.7%
BoNT-A LC inh2: blocks Botulinum neurotoxin A light chain protease; multiplex microsphere protease substrate cleavage, flow cytometry; inhibition, % at 10 µM; 360,000 compounds, 0.17% hits; AID 588499; further: plate controls were buffer without enzyme for full effect and enzyme alone for no effect
Anthrax LF prot: anthrax lethal factor protease inhibition. P15917. multiplex microsphere protease cleavage assay, LF. inhibition, % at 10 µM. 360,000 compounds, 0.12% hits. AID 588501; further: plate controls were buffer without enzyme for full effect and enzyme alone for no effect
Bead autofluor: counter-screen for toxin protease inhibitors: compound fluorescence | compound autofluorescence counterscreen, microsphere flow cytometry; active compounds read high | fluorescence intensity (test concentration not listed) | 360,000 compounds, 3.1% hits; in the data active means fluorescence intensity above about 16000; inconclusive means no clear call, values can overlap the other calls
BoNT F protease: BoNT F light chain protease inhibition. 360,000 compounds, 0.22% hits. inhibition, % at 10 µM. Multiplex microsphere protease cleavage assay, flow cytometry; in the data active means inhibition above about 35%, passing the limit was not always enough; inconclusive means no clear call, values can overlap the other calls; further: plate controls were buffer without enzyme for full effect and enzyme alone for no effect
MazEF act: MazEF (E. coli) toxin RNase activation | 350,000 compounds, 0.32% hits | P0AE70 | activation, % at 20 µM | AID 504720 | FAM/BHQ RNA-DNA oligo cleavage fluorescence, 5 h; in the data active means activation above about 50%
Target sequence (P0AE70 whole entry, looked up): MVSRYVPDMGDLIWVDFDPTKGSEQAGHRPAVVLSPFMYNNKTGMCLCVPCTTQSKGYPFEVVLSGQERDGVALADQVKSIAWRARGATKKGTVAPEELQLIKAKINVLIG
Starred values were filed as active, the others as inactive; i = inactive; ? = inconclusive; . = not tested or not shown; + = active, no number. Unless noted, no stated cut-off is given here; in the data, active means inhibition above about 30%; inconclusive means no clear call, values can overlap the other calls; inactive means below that.

SMILES	BH1578 lux ind	BoNT-A LC inh2	Anthrax LF prot	Bead autofluor	BoNT F protease	MazEF act
O=C(Nc1cc(F)cc(F)c1)c1ccc(NCCc2ccccc2)c([N+](=O)[O-])c1	-0.7	-0.8	1.3	10118	4.9	551.6*
O=c1ccc2cc(S(=O)(=O)N3CCN(c4ccc(Cl)cc4)CC3)ccc2o1	i	-2.1	-0.1	3824	-19.4	14.4
COC(=O)c1ccc(CNC(=O)c2ccc3c(c2)NC(=O)CS3)cc1	i	.	.	.	.	6.3
O=C(NCCCN1CCOCC1)C1COc2ccccc2O1 (stereo not given)	i	-1.1	-1.7	16494*	-5.4	2.9
COc1cc(OC)cc(C(=O)Nc2ccc(S(=O)(=O)N(C)C)cc2)c1	0.7	0.6	-2.5	19847*	-1.7	-4.1
COC(=O)c1cccc(NC(=O)C2COc3ccccc3O2)c1 (stereo not given)	-7.1	-1.1	-1.6	4817	-17.4	-5.1
C=CCN1CC(c2nc3ccccc3n2CCOc2ccccc2)CC1=O (stereo not given)	-0.2	-1.8	0.1	22558*	-3.5	-4.9
C/C=C/C(=O)OCC(=O)Nc1cc([N+](=O)[O-])ccc1Cl	-0.2	-0.3	-1.6	2100	-2.1	0.5
COc1ccc(CNC(=O)CN2CCC(NC(=O)c3ccc(OC)cc3)CC2)cc1	0.2	-3.6	-1.0	6735	-7.5	-4.5
c1ccc(CNc2ccccn2)cc1	i	?	-17.4	4375	?	5.0
O=c1[nH]c2ccccc2n1CCCSCCCn1c(=O)[nH]c2ccccc21	i	?	-2.9	19717*	2.7	-6.7
N#C/C(=C/C1=C(N2CCOCC2)C(=C/c2ccc(Cl)cc2Cl)/CC1)C(=O)Nc1ccccc1F	.	1.3	12.0	4751	10.9	-161.3
CCc1cc(=O)oc2c(C)c(OCC(=O)NCCCn3ccnc3)ccc12	-0.3	7.6	5.5	4549	13.3	3.6
COc1cc(/C=C2/N=C(C3CCCCC3)OC2=O)cc(OC)c1OC	i	?	-4.2	20975*	1.3	2.9
Cc1cc(NC(=O)Cn2cc(C(F)(F)F)cc(Cl)c2=O)no1	1.7	?	-0.2	21524*	-4.6	0.1
COc1ccc(N2COC3c4cccc5cccc(c45)C32)cc1 (stereo not given)	i	-1.4	-4.2	20787*	-3.1	0.0
CC(=O)NCCn1c(SCC(=O)NCCC(C)C)nc2ccccc2c1=O	i	-3.5	-0.1	23356*	-2.8	-1.4
CCOc1ccc2nc(CN3CCN(Cc4ccsc4)C(CCO)C3)ccc2c1 (stereo not given)	-4.8	-0.7	-3.1	3248	-5.6	0.5
COc1cc(/C=C2\CCC(C)C3=C(c4cc(OC)c(OC)c(OC)c4)C(C#N)=C(N)OC32)cc(OC)c1OC (stereo not given)	i	4.1	9.7	4554	1.7	-178.2
CC1CC(C)CN(C(=O)CCn2c(=O)oc3ccccc32)C1 (stereo not given)	-0.5	-4.2	-3.4	7024	-1.2	1.7
CCC(C)NCC(=O)Nc1sc2c(c1C(N)=O)CCC2 (stereo not given)	-0.2	1.8	0.9	3734	13.1	2.8
CSc1nnc(CCCCCNC(=O)OC(C)(C)C)o1	-0.6	0.7	8.0	4067	?	0.9
CC(=O)Nc1ccc(Nc2c3c4c(cccc4n(C)c2=O)C(=O)c2ccccc2-3)cc1	-0.5	-0.3	-5.2	1891	-13.1	-693.0
O=C(COC(=O)CC12CC3CC(CC(C3)C1)C2)Nc1ncc(Cl)cc1Cl	-2.2	-3.4	-2.4	24856*	-6.2	-9.5
Cc1ccc(NC(=O)c2cc(-n3cnnc3)ccc2Cl)cc1	-14.3	-1.1	-1.1	16625*	-2.5	2.2
SMILES	BH1578 lux ind	BoNT-A LC inh2	Anthrax LF prot	Bead autofluor	BoNT F protease	MazEF act
Cc1cccc(-n2c(C)cc(C=C3C(=O)c4ccccc4C3=O)c2C)c1	0.0	6.9	7.8	6839	-7.2	596.6*
CC1CCN(C(=O)CCC(=O)Nc2ccc([N+](=O)[O-])cc2)CC1	i	0.2	6.5	2834	-4.5	4.0
O=C(NCCCn1ccnc1)c1ccc(C(F)(F)F)cc1	i	-0.5	-1.5	3529	-15.3	4.4
COC(=O)c1cc(=O)nc(NN=Cc2ccc(OC)cc2)s1	.	-0.2	3.2	5518	-2.9	.
Cc1ccc(NC(=O)CN(C)C2CCCCC2)cc1Cl	-0.6	-1.5	-14.0	3880	?	-3.1
C/C(CC(=O)NCc1ccco1)=N\NC(=O)Cc1cccc2ccccc12	i	-0.8	0.8	3619	1.0	-0.7
N/C(=N\OC(=O)c1ccc(Cl)cc1)c1ccccn1	0.7	?	0.4	21717*	8.4	-4.5
Cc1ccc(S(=O)(=O)N2CCN(CCOc3c(Cl)cccc3Cl)CC2)cc1C	i	-1.2	1.1	8065	0.5	-0.5
Cc1nc2n(n1)CC(O)CS2 (stereo not given)	i	-2.9	-0.7	23205*	-5.6	0.4
CCNc1c(NS(=O)(=O)c2ccc(Cl)s2)c(=O)oc2ccccc12	-0.2	-2.4	5.3	3720	-15.6	10.5
CC(OC(=O)C1=COCCO1)C(=O)Nc1cc(S(=O)(=O)N2CCCCC2)ccc1Cl (stereo not given)	0.2	0.7	-0.6	2775	-4.8	5.4
COc1ccc(-c2ccc(=O)[nH]n2)cc1	-0.1	-1.2	-2.7	20511*	-2.5	3.9
CCN(c1ccccc1)S(=O)(=O)c1csc(C(N)=O)c1	-6.2	-2.5	0.9	3784	-1.2	-2.3
COc1ccc(C(C(=O)NC2CCCC2)N(Cc2cccnc2)C(=O)c2snc(C(N)=O)c2N)cc1 (stereo not given)	-0.1	-1.7	-3.6	4610	-8.4	-15.1
Cc1cc(C(=O)OCC(=O)Nc2ccccc2C#N)c(C)o1	389.9*	?	?	?	?	10.2
O=C(CC1SC2=NCCN2C1=O)Nc1ccc(Br)cc1 (stereo not given)	-1.4	-4.3	0.3	21829*	-2.3	-3.8
Cc1ccc(C(=O)NNC(=O)CSc2nnc3c(n2)[nH]c2ccc(F)cc23)cc1	.	-0.2	-9.0	9867	-0.1	-0.6
CCOC(=O)C1=C(Cc2ccc(OC)cc2)C(=O)c2ccccc2C1=O	-0.2	?	-10.6	15161	-9.7	216.9*
COc1cc(NC(C)CCCN)c2ncccc2c1Oc1ccccc1 (stereo not given)	-0.3	1.5	-7.5	2135	-46.8	12.3
CCOC(=O)[C@]12CCC=C1N(CCC1=CCCCC1)C(=O)[C@H](CC(=O)N1CCSCC1)C2	.	0.2	5.1	5544	4.8	.
CC1=Nc2ccccc2/C1=C\c1nc(-c2ccc(F)cc2)oc1O	-2.2	13.7	12.1	8406	1.2	+
CCc1ccc(CNn2cnnc2SCC(=O)NC(C)(C)C)cc1	i	-0.9	-1.3	16664*	-1.2	2.6
CC(=O)NC(Cc1cc(C)ccc1C)C(=O)N1CCN(C(=O)Nc2ccc(C(C)=O)cc2)CC1 (stereo not given)	2.2	?	-4.1	17945*	-6.2	-5.7
O=C(CN1CCN(S(=O)(=O)c2ccccc2)CC1)NCCc1ccccc1	i	-1.9	4.8	4683	-4.6	-11.0
COCCOC(=O)c1c(C)n(C)c2ccc(OC(=O)N(C)C)cc12	i	-0.7	-0.3	22829*	-3.5	-0.6

Screens from PubChem BioAssay.
